# Test results: ChEMBL document CHEMBL5606460, “ASAP - DENV-2 NS2B-NS3 protease fluorescence single point” (2024)
# Among all 2,000 compounds or so, about 110 (5.5%) showed an effect of 50% or more. This excerpt belongs to a sample that is enriched for strong results.
# Biological target: Genome polyprotein (dengue virus type 2) (UniProt P29990)
# [1] = Thailand/16681/1984, Concentration 25.0 uM, Number of replicates 1.0
structure (smiles),measurement,setting,value
CCn1ncc(-c2ccccc2C(=O)Nc2cnn(C)c2)c1F,inhibition,"Thailand/16681/1984, Concentration 49.5 uM, Number of replicates 2.0, Standard deviation 1.7362397615810676 %",-3.37%
same,inhibition,"Thailand/16681/1984, Concentration 99.01 uM, Number of replicates 2.0, Standard deviation 3.5632406540879202 %",-3.71%
same,inhibition,"Thailand/16681/1984, Concentration 198.0 uM, Number of replicates 2.0, Standard deviation 2.004108271976906 %",-1.89%
COc1c(Cl)cccc1NC(=O)C1CCN(c2ccc(C=O)cc2)CC1,inhibition,[1],13.9%
C[C@H]1CCC[C@H](C)N1CCNC(=O)C1CCN(c2ccc(C=O)cc2)CC1,inhibition,[1],12.4%
CNC(=O)c1cn(C[C@H]2CCCN2C(=O)c2cccc3ncsc23)nn1,inhibition,"Thailand/16681/1984, Concentration 49.5 uM, Number of replicates 2.0, Standard deviation 0.1358580059513503 %",0.293%
same,inhibition,"Thailand/16681/1984, Concentration 99.01 uM, Number of replicates 2.0, Standard deviation 0.18464096005398162 %",0.707%
same,inhibition,"Thailand/16681/1984, Concentration 198.0 uM, Number of replicates 2.0, Standard deviation 0.18359188284769695 %",0.879%
O=Cc1ccc(N2CCC(C(=O)NCc3ccc(Br)s3)CC2)cc1,inhibition,[1],12.4%
O=C(Nc1ccc2c(c1)CNC2)c1cc(Cl)cc(C(F)(F)F)n1,inhibition,"Thailand/16681/1984, Concentration 99.5 uM, Number of replicates 2.0, Standard deviation 0.07984298981903766 %",98%
same,inhibition,"Thailand/16681/1984, Concentration 295.6 uM, Number of replicates 2.0, Standard deviation 0.03008678069059277 %",99.8%
Cn1ncc2c(C(=O)Nc3ccc4c(c3)CNC4)cc(-c3cccnc3)nc21,inhibition,"Thailand/16681/1984, Concentration 99.5 uM, Number of replicates 2.0, Standard deviation 0.6966055883154065 %",-0.716%
same,inhibition,"Thailand/16681/1984, Concentration 295.6 uM, Number of replicates 2.0, Standard deviation 0.8690208118243027 %",16.8%
N#Cc1cccc(NC(=O)c2cccc(OCc3c(Cl)cccc3Cl)c2)c1,inhibition,"Thailand/16681/1984, Concentration 49.5 uM, Number of replicates 2.0, Standard deviation 0.9750482899240065 %",1.9%
same,inhibition,"Thailand/16681/1984, Concentration 99.01 uM, Number of replicates 2.0, Standard deviation 10.511808397875392 %",16.1%
same,inhibition,"Thailand/16681/1984, Concentration 198.0 uM, Number of replicates 2.0, Standard deviation 5.918696266313343 %",7%
N#Cc1cccc(-c2nc3c(C(=O)NCc4ccccn4)cc(Cl)cc3[nH]2)c1,inhibition,"Thailand/16681/1984, Concentration 99.5 uM, Number of replicates 2.0, Standard deviation 0.024300186977441064 %",-1.93%
same,inhibition,"Thailand/16681/1984, Concentration 295.6 uM, Number of replicates 2.0, Standard deviation 0.2349015826654049 %",5.47%
Cc1cnccc1NC(=O)c1cccc(C(F)(F)F)n1,inhibition,"Thailand/16681/1984, Concentration 49.5 uM, Number of replicates 2.0, Standard deviation 0.6191824281934856 %",0.024%
same,inhibition,"Thailand/16681/1984, Concentration 99.01 uM, Number of replicates 2.0, Standard deviation 1.7542746720133946 %",-0.908%
same,inhibition,"Thailand/16681/1984, Concentration 198.0 uM, Number of replicates 2.0, Standard deviation 1.379232208237382 %",-0.988%
N#Cc1cccc(-c2nc3c(C(=O)Nc4ccc5c(c4)CNC5)cc(Cl)cc3[nH]2)c1,inhibition,"Thailand/16681/1984, Concentration 99.5 uM, Number of replicates 2.0, Standard deviation 0.0717454001083366 %",96.4%
same,inhibition,"Thailand/16681/1984, Concentration 295.6 uM, Number of replicates 2.0, Standard deviation 0.16315483385791593 %",93.6%
CCCOc1ccc(NC(=O)C2CCN(c3ccc(C=O)cc3)CC2)cc1,inhibition,[1],0.636%
O=Cc1ccc(N2CCC(C(=O)N3CCN(C(c4ccc(F)cc4)c4ccc(F)cc4)CC3)CC2)cc1,inhibition,[1],1.35%
COc1cccc(Cn2ncc(C3CCNCC3)c2C)n1,inhibition,"Thailand/16681/1984, Concentration 49.5 uM, Number of replicates 2.0, Standard deviation 0.6865140838852157 %",-2.28%
same,inhibition,"Thailand/16681/1984, Concentration 99.01 uM, Number of replicates 2.0, Standard deviation 1.8857815426916016 %",-0.708%
same,inhibition,"Thailand/16681/1984, Concentration 198.0 uM, Number of replicates 2.0, Standard deviation 1.685903611817113 %",-0.083%
O=Cc1ccc(N2CCC(C(=O)NCCCn3nccc3C3CC3)CC2)cc1,inhibition,[1],15.6%
O=Cc1ccc(N2CCC(C(=O)Nc3cc(C(F)(F)F)ccn3)CC2)cc1,inhibition,[1],10.8%
Cc1cc(CO)c2cccc(Cc3cccc(NC(=O)c4nc(C5CCNCC5)oc4C)c3)c2n1,inhibition,"Thailand/16681/1984, Concentration 49.95 uM, Number of replicates 2.0, Standard deviation 2.427412589513284 %",-2.68%
same,inhibition,"Thailand/16681/1984, Concentration 99.9 uM, Number of replicates 2.0, Standard deviation 2.040383474434353 %",-3.1%
Cc1cc(CO)c2cccc(NC(=O)c3nc(C4CCNCC4)oc3C)c2n1,inhibition,"Thailand/16681/1984, Concentration 49.95 uM, Number of replicates 2.0, Standard deviation 36.17788639576005 %",67.7%
same,inhibition,"Thailand/16681/1984, Concentration 99.9 uM, Number of replicates 2.0, Standard deviation 0.36888000776056334 %",98.7%
Cc1cc(CO)c2cccc(Cc3ccccc3NC(=O)c3nc(C4CCNCC4)oc3C)c2n1,inhibition,"Thailand/16681/1984, Concentration 49.95 uM, Number of replicates 2.0, Standard deviation 1.1742415452444355 %",3.36%
same,inhibition,"Thailand/16681/1984, Concentration 99.9 uM, Number of replicates 2.0, Standard deviation 2.967451033370285 %",69.9%
CNc1ccccc1C(=O)Nc1ccccc1Cc1cccc2c(CO)cc(C)nc12,inhibition,"Thailand/16681/1984, Concentration 49.95 uM, Number of replicates 2.0, Standard deviation 0.9187611737377075 %",-6.32%
same,inhibition,"Thailand/16681/1984, Concentration 99.9 uM, Number of replicates 2.0, Standard deviation 0.9402243720481833 %",-7.75%
Cc1cc(CO)c2cccc(C[C@H](NC(=O)c3nc(C4CCNCC4)oc3C)C(=O)O)c2n1,inhibition,"Thailand/16681/1984, Concentration 49.95 uM, Number of replicates 2.0, Standard deviation 0.8080216779744858 %",2.79%
same,inhibition,"Thailand/16681/1984, Concentration 99.9 uM, Number of replicates 2.0, Standard deviation 0.4573836691864076 %",10%
Cc1cc(CO)c2cccc(NC(=O)c3nc(-c4ccccc4)oc3C(F)(F)F)c2n1,inhibition,"Thailand/16681/1984, Concentration 49.95 uM, Number of replicates 2.0, Standard deviation 3.021297847027803 %",28.1%
same,inhibition,"Thailand/16681/1984, Concentration 99.9 uM, Number of replicates 2.0, Standard deviation 2.6625533133971393 %",43.6%
Cc1nccc(Cn2cc(C3CCNCC3)c(C)n2)n1,inhibition,"Thailand/16681/1984, Concentration 49.5 uM, Number of replicates 2.0, Standard deviation 0.12424043789356491 %",-1.07%
same,inhibition,"Thailand/16681/1984, Concentration 99.01 uM, Number of replicates 2.0, Standard deviation 0.32682664095966646 %",-0.665%
same,inhibition,"Thailand/16681/1984, Concentration 198.0 uM, Number of replicates 2.0, Standard deviation 1.945197851645592 %",1.76%
CN(Cc1nc2ccccc2n1C)C(=O)C1CCN(c2ccc(C=O)cc2)CC1,inhibition,[1],14.9%
CNC(=O)c1ccncc1NS(=O)(=O)c1ccc(Oc2ccccc2Cl)cc1,inhibition,"Thailand/16681/1984, Concentration 49.5 uM, Number of replicates 2.0, Standard deviation 3.023334340601001 %",-2.48%
same,inhibition,"Thailand/16681/1984, Concentration 99.01 uM, Number of replicates 2.0, Standard deviation 3.20078374174672 %",-0.672%
same,inhibition,"Thailand/16681/1984, Concentration 198.0 uM, Number of replicates 2.0, Standard deviation 2.339843576600017 %",2.95%
